Results from the supplement of paper PMC8975748.
Where a name gives a salt, the structure may show the parent alone. ± gives the standard deviation of the averaged measurements.

Tests used:
[1] = system: Saccharomyces cerevisiae BY4741 SeMeCo community; assay: mean cell size (pixel area) (pixels); higher = larger cells; settings: 10 µM; 24 h; SM minimal medium
Summary of the method: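 A fluorescent Saccharomyces cerevisiae BY4741 community carrying four plasmids was used, with each plasmid complementing one auxotrophy and bearing a fluorescent marker. An overnight preculture at OD600 = 1.0 was diluted to OD600 = 0.3, and 70 µl went into 384-well plates acoustically predosed with drug (final 10 µM) in SM medium for 24 h. After paraformaldehyde fixation, cells were imaged by automated confocal microscopy and analysed in Harmony, giving the mean cell pixel area per well. Each value is the average of 3 replicates. Same SeMeCo high-content imaging drug screen: Selleck FDA-approved drugs at 10 µM, 24 h in SM medium, 384-well plates, 3 replicates.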

[2] = system: Saccharomyces cerevisiae BY4741 SeMeCo community; assay: z-score of prototroph abundance vs DMSO median; higher = larger share of this subpopulation than in DMSO controls; settings: 10 µM; 24 h; SM minimal medium; subpopulation (auxotrophy): Prototroph
Summary of the method: (§1)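 Scoring was based on each subpopulation's abundance, expressed as a z-score against the vehicle-well median. A Saccharomyces cerevisiae BY4741 community with four plasmids, each restoring one auxotrophy and encoding a distinct fluorescent protein, was pre-grown overnight to OD600 1.0, diluted to 0.3, and added at 70 µl to 384-well plates acoustically predosed with library drugs (10 µM final). It then grew 24 h in minimal SM medium before paraformaldehyde fixation and automated confocal microscopy, with single-auxotroph fluorescent strains setting thresholds and autofluorescence correction.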

[3] = system: Saccharomyces cerevisiae BY4741 SeMeCo community; assay: z-score of subpopulation abundance vs DMSO median, subpopulation auxotrophic for M; higher = larger share of this subpopulation than in DMSO controls; settings: 10 µM; 24 h; SM minimal medium; subpopulation (auxotrophy): M
Summary of the method: as §1

[4] = system: Saccharomyces cerevisiae BY4741 SeMeCo community; assay: z-score of subpopulation abundance vs DMSO median, subpopulation auxotrophic for L; higher = larger share of this subpopulation than in DMSO controls; settings: 10 µM; 24 h; SM minimal medium; subpopulation (auxotrophy): L
Summary of the method: as §1

[5] = system: Saccharomyces cerevisiae BY4741 SeMeCo community; assay: z-score of subpopulation abundance vs DMSO median, subpopulation auxotrophic for U; higher = larger share of this subpopulation than in DMSO controls; settings: 10 µM; 24 h; SM minimal medium; subpopulation (auxotrophy): U
Summary of the method: as §1

[6] = system: Saccharomyces cerevisiae BY4741 SeMeCo community; assay: z-score of subpopulation abundance vs DMSO median, subpopulation auxotrophic for H; higher = larger share of this subpopulation than in DMSO controls; settings: 10 µM; 24 h; SM minimal medium; subpopulation (auxotrophy): H
Summary of the method: as §1

[7] = system: Saccharomyces cerevisiae BY4741 SeMeCo community; assay: z-score of subpopulation abundance vs DMSO median, subpopulation auxotrophic for LM; higher = larger share of this subpopulation than in DMSO controls; settings: 10 µM; 24 h; SM minimal medium; subpopulation (auxotrophy): LM
Summary of the method: as §1

[8] = system: Saccharomyces cerevisiae BY4741 SeMeCo community; assay: z-score of subpopulation abundance vs DMSO median, subpopulation auxotrophic for HM; higher = larger share of this subpopulation than in DMSO controls; settings: 10 µM; 24 h; SM minimal medium; subpopulation (auxotrophy): HM
Summary of the method: as §1

[9] = system: Saccharomyces cerevisiae BY4741 SeMeCo community; assay: z-score of subpopulation abundance vs DMSO median, subpopulation auxotrophic for HL; higher = larger share of this subpopulation than in DMSO controls; settings: 10 µM; 24 h; SM minimal medium; subpopulation (auxotrophy): HL
Summary of the method: as §1

[10] = system: Saccharomyces cerevisiae BY4741 SeMeCo community; assay: z-score of subpopulation abundance vs DMSO median, subpopulation auxotrophic for HLU; higher = larger share of this subpopulation than in DMSO controls; settings: 10 µM; 24 h; SM minimal medium; subpopulation (auxotrophy): HLU
Summary of the method: as §1

[11] = system: Saccharomyces cerevisiae BY4741 SeMeCo community; assay: z-score of subpopulation abundance vs DMSO median, subpopulation auxotrophic for HLM; higher = larger share of this subpopulation than in DMSO controls; settings: 10 µM; 24 h; SM minimal medium; subpopulation (auxotrophy): HLM
Summary of the method: as §1

[12] = system: Saccharomyces cerevisiae BY4741 SeMeCo community; assay: z-score of subpopulation abundance vs DMSO median, subpopulation auxotrophic for LUM; higher = larger share of this subpopulation than in DMSO controls; settings: 10 µM; 24 h; SM minimal medium; subpopulation (auxotrophy): LUM
Summary of the method: as §1

[13] = system: Saccharomyces cerevisiae BY4741 SeMeCo community; assay: z-score of subpopulation abundance vs DMSO median, subpopulation auxotrophic for HLUM; higher = larger share of this subpopulation than in DMSO controls; settings: 10 µM; 24 h; SM minimal medium; subpopulation (auxotrophy): HLUM
Summary of the method: as §1

[14] = system: Saccharomyces cerevisiae BY4741 SeMeCo community; assay: z-score of subpopulation abundance vs DMSO median, subpopulation auxotrophic for UM; higher = larger share of this subpopulation than in DMSO controls; settings: 10 µM; 24 h; SM minimal medium; subpopulation (auxotrophy): UM
Summary of the method: as §1

[15] = system: Saccharomyces cerevisiae BY4741 SeMeCo community; assay: z-score of subpopulation abundance vs DMSO median, subpopulation auxotrophic for HUM; higher = larger share of this subpopulation than in DMSO controls; settings: 10 µM; 24 h; SM minimal medium; subpopulation (auxotrophy): HUM
Summary of the method: as §1

[16] = system: Saccharomyces cerevisiae BY4741 SeMeCo community; assay: z-score of subpopulation abundance vs DMSO median, subpopulation auxotrophic for HU; higher = larger share of this subpopulation than in DMSO controls; settings: 10 µM; 24 h; SM minimal medium; subpopulation (auxotrophy): HU
Summary of the method: as §1

[17] = system: Saccharomyces cerevisiae BY4741 SeMeCo community; assay: z-score of subpopulation abundance vs DMSO median, subpopulation auxotrophic for LU; higher = larger share of this subpopulation than in DMSO controls; settings: 10 µM; 24 h; SM minimal medium; subpopulation (auxotrophy): LU
Summary of the method: as §1

SMILES	mean cell size [1]	z-score of prototroph abundance [2]	z-score of subpopulation abundance [3]	z-score of subpopulation abundance [4]	z-score of subpopulation abundance [5]	z-score of subpopulation abundance [6]	z-score of subpopulation abundance [7]	z-score of subpopulation abundance [8]	z-score of subpopulation abundance [9]	z-score of subpopulation abundance [10]	z-score of subpopulation abundance [11]	z-score of subpopulation abundance [12]	z-score of subpopulation abundance [13]	z-score of subpopulation abundance [14]	z-score of subpopulation abundance [15]	z-score of subpopulation abundance [16]	z-score of subpopulation abundance [17]
CCN[C@@H]1C[C@H](N)[C@@H](O[C@H]2OC(CN)=CC[C@H]2N)[C@H](O)[C@H]1O[C@H]1OC[C@](C)(O)[C@H](NC)[C@H]1O [Netilmicin Sulfate]	12.1 ± 0.17	-0.66	1.38	-0.06	0.67	-0.25	0.44	0.03	-0.24	0.09	1.14	0.72	0.72				
CCc1cc(C(N)=S)ccn1 [Ethionamide]		0.06	0.23	0.86	-0.01	0.59	0.32		-0.03	-0.14	-0.28	-0.07	-0.72	0.25	-0.25		
C=C1CCC2C(C)(CO)C(O)CCC2(C)C1CC=C1C=COC1=O (configuration not stated) [Dehydroandrographolide]		-0.69	0.35		-0.43	0.8	1.74	0.87	1.67	0.64	0.5	1.23	0.91		0.26	0.11	
CN(Cc1ccc(C(C)(C)C)cc1)Cc1cccc2ccccc12 [Butenafine HCl]	12.2 ± 0.22	1.36	0.23			-0.76	-0.39	-1.43		-0.68	-0.42		0.01	-1.21		-0.86	
CO/N=C(\C(=O)N[C@@H]1C(=O)N2C(C(=O)O)=C(CSc3nc(=O)c(O)nn3C)CS[C@H]12)c1csc(N)n1 [Ceftriaxone Sodium Trihydrate]	12.23 ± 0.09	0.45	-1.17	2.07	0.09	-0.32	-0.18		0.91	2.14	0.5	-0.43	0.83	-2.42		0.14	
CNCC[C@H](Oc1cccc2ccccc12)c1cccs1 [Duloxetine HCl]		0.65	0.4		-0.11	-0.45	-0.49	0		-0.74		-0.53	0.03	0.1		-1.13	
C[C@]12CCC3=C4CCC(=O)C=C4CC[C@H]3[C@@H]1CC[C@@]2(O)CC#N [Dienogest]	12.4 ± 0.18	0.42		0.12	-0.87	0.11	-0.44	-0.11	0.26	-0.53	-0.38	0	-0.14	-0.39	-0.51	-0.02	-0.52
O=c1ccn(C2CC(O)C(CO)O2)c(=O)[nH]1 (configuration not stated) [2-deoxyuridine]		0.08	0.17		-1.16	0.07	0.89	0.04		0.49	0.54	0.23	0.04	-0.82	-0.27	-1.08	
CO[C@H]1C[C@@H]2CC[C@@H](C)[C@@](O)(O2)C(=O)C(=O)N2CCCC[C@H]2C(=O)O[C@H]([C@H](C)C[C@@H]2CC[C@@H](O)[C@H](OC)C2)CC(=O)[C@H](C)/C=C(\C)[C@@H](O)[C@@H](OC)C(=O)[C@H](C)C[C@H](C)/C=C/C=C/C=C/1C [Rapamycin (Sirolimus)]	14.19 ± 0.085	-18.4	-2.04		3.85	14.3	5.67	21.4	13.8	21	16			13.7	33	29.9	
Cc1ccccc1OCC(O)CO (configuration not stated) [Mephenesin]	12.23 ± 0.086	0.89		0.09	-0.22	-0.65	0.02	-0.48	-0.53	-0.38	-0.4	-0.39	-0.28	-0.82	-0.77	-0.86	-0.42
CN1C[C@@H]2C[C@H]1CN2c1cc2c(cc1F)c(=O)c(C(=O)O)cn2C1CC1 [Danofloxacin Mesylate]	12.1 ± 0.25	0.27		-0.69	0.06	0.54	-0.68	-0.46	-0.06	0.21	-0.5	-0.46	-0.14	0	-0.05	-0.09	-0.89
CCCCCCCCOc1ccccc1C(=O)Nc1ccc(C(=O)OCC[N+](C)(CC)CC)cc1 [Otilonium Bromide]	12.27 ± 0.099	-2.44	-2.04	-3.08	0.58	4.58		5.47	1.68	3.81		2.14		-0.66	2.02	3.65	
CC1(C)CC[C@]2(C(=O)O)CC[C@]3(C)C(=CC[C@@H]4[C@@]5(C)CC[C@H](O)C(C)(C)[C@@H]5CC[C@]43C)[C@@H]2C1 [Oleanolic Acid]	12.4 ± 0.22	-0.29	0.25	-0.03	-0.6	-0.07		1.05		0.15		0.78		0.1		0.23	
CC[C@@]1(O)C(=O)OCc2c1cc1n(c2=O)Cc2cc3c(CN(C)C)c(O)ccc3nc2-1 [Topotecan HCl]		1.13	1.3		-1.89	0.59	0.34	0.51	0.17	-0.87	0.12	-0.62		-1.6	-0.98	-2.17	
CN1CCC[C@@H]1Cc1c[nH]c2ccc(CCS(=O)(=O)c3ccccc3)cc12 [Eletriptan HBr]	12.5 ± 0.44	0.55		0.61	-0.94	0.1	0.75	0.08	-0.15	-0.54	-0.5	-1.48	-0.74	-0.86	-0.47	-1.27	-1.12
